Data on twelve compounds can be found in PubChem BioAssay (EPA / NIEHS).

Molecules are shown by their SMILES. Values joined by “and” are separate entries in the source; they are usually repeats but may differ in a detail not shown here. Identical values can stand only once. The source holds several records for some structures; these can differ, active in one and inactive in another. Active and inactive are the calls of the source. The calls were made as follows: active = hit-call score of the fitted dose curve at least 0.9, where 1 is the maximum; inactive = score below 0.9.

Read-out in this assay: Monocyte Chemoattractant Protein-1 (MCP1), CCL2 (gene 6347)
In words: BSK_hDFCGF_MCP1: BioMAP Diversity Plus: hDFCGF Assay for Monocyte Chemoattractant Protein-1 (MCP1) Biomarker Activity (AID 2284285). Conditions: primary human foreskin fibroblasts. The protocol:
BSK_hDFCGF is a cell-based, multiplexed-readout assay that uses foreskin fibroblast, a human skin primary cell, with measurements taken at 24 hours after chemical dosing in a 96-well plate.BSK_hDFCGF_MCP1 is an assay component measured in the BSK_hDFCGF assay. It measures MCP-1 antibody related to regulation of gene expression using ELISA technology.Data from the assay component BSK_hDFCGF_MCP1 was analyzed at the endpoint, BSK_hDFCGF_MCP1, in the positive analysis fitting direction relative to DMSO as the negative control and baseline of activity. Using a type of binding reporter, gain or loss-of-signal activity can be used to understand protein changes. To generalize the intended target to other relatable targets, this assay endpoint is annotated to the 'cytokine' intended target family, where the subfamily is 'chemotactic factor'.
The levels of cell surface (or secreted, indicated by the prefix "s") biomarker endpoints were measured by ELISA. Overt cytotoxicity to cells in confluent adherent cultures (all systems other than the BT system) was assessed by measuring total protein levels using sulforhodamine B (SRB) staining in parallel cultures at the time of biomarker measurements, indicated as SRB endpoints. For proliferation assays for adherent cell types, individual cell types are cultured at sub-confluence and relative cell numbers quantified by SRB staining at time points optimized for each system (48 h: 3C and CASM3C systems; 72 h: BT and HDF3CGF systems; 96 h: SAg system). SRB was performed by staining cells with 0.1% SRB after fixation with 10% TCA and reading wells at 560 nm.Viability and proliferation of PBMC (T cells) was quantified by Alamar Blue reduction for the SAg and BT systems. For PBMC viability (referred to as PBMC Cytotoxicity within the assay endpoint names), cells were plated (75,000/well in a 96-well plate) and then chemical samples added for 1 h before addition of activators, SEB and TSST-1 (20 ng/mL final concentration each). Cells were incubated for 90 h. Then, Alamar Blue (20 uL/well) (Invitrogen, Cat DAL1100) was added for 6 h, and the plates were read with a fluorescence microplate reader at 546/580 nm (excitation/emission). For PBMC proliferation, cells were plated and activated as above but incubated for only 16 h prior to addition of Alamar Blue. Plates were read after 6 h.
As to `Cc1c(C(N)=O)cc([N+](=O)[O-])cc1[N+](=O)[O-]`, the outcome was inactive.

For `CCCCC(CC)COC(=O)C=Cc1ccc(OC)cc1` (stereo unspecified), the AC50 – broadly, the midpoint of the concentration-response curve, whichever way the signal moves – was 8.08 µM (active) and the outcome was inactive.

In the case of `O=[N+]([O-])c1cc(S(=O)(=O)Nc2ccccc2)ccc1Nc1ccccc1`, the concentration at half-maximal activity (AC50) was 30.8 µM (active) and 29.7 µM (active).

In the case of `C1CN(CCOCCN2CCOCC2)CCO1`, the outcome was inactive.

On to `CC(C)C1OCCN1CCOC(=O)NCCCCCCNC(=O)OCCN1CCOC1C(C)C` (stereo unspecified), for which the AC50 is 0.149 µM (active) and the outcome was inactive.

`COc1ccc(C(=O)c2ccccc2O)c(O)c1`: the result was inactive.

Turning to `CN(C)Cc1cc(C(C)(C)C)c(O)c(C(C)(C)C)c1`, the result was inactive.

For `COc1ccccc1Oc1c(NS(=O)(=O)c2ccc(C(C)(C)C)cc2)nc(-c2ncccn2)nc1OCCO`, the outcome was inactive.

Consider `COc1cc(CNC(=O)CCCC/C=C/C(C)C)ccc1O`, for which the outcome was inactive and the half-maximal activity concentration (AC50) was 0.508 µM (active).

Regarding `CCC[Si](OC(C)=O)(OC(C)=O)OC(C)=O`, the result was inactive.

On to `OC(C(F)(F)F)(C(F)(F)F)C(O)(C(F)(F)F)C(F)(F)F`, for which the half-maximal activity concentration (AC50) is 7.94 µM (active) and the result was inactive.

On to `CC[N+](CC)(CC(=O)Nc1c(C)cccc1C)Cc1ccccc1` (tested in a mixture with another compound), for which the outcome was inactive.
